Assay outcomes as filed in PubChem.
Mtb FBA inh: inhibits M. tuberculosis FBA enzyme; P9WQA3; purified M. tuberculosis FBA, fluorescence read-out; inhibition, % at 1 µM; hit rate 2.3% among 360,000; in the data active means inhibition above about 27%
Target sequence (P9WQA3 whole entry, looked up): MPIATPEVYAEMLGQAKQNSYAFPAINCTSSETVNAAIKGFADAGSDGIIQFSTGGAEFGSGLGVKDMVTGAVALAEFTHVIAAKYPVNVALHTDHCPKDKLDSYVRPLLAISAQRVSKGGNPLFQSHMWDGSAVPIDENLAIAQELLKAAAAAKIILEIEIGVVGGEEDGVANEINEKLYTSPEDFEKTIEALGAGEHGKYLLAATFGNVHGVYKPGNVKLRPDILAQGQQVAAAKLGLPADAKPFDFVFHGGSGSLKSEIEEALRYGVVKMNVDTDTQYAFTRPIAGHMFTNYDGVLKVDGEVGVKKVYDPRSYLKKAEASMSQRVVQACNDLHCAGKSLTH
Vc quorum ag: quorum light induction in luxS cqsA deficient V. cholerae; V. cholerae BH1578 lux reporter, luminescence, 6 h; activation, % at 18.7 µM; hit rate 0.16% among 350,000; AID 588436; in the data active means activation mostly above about 9.7%, no sharp cut-off
CCHF vOTU inh: blocks the CCHF virus ovarian tumor domain protease; inhibition, % at 11.5 µM; hit rate 0.55% among 370,000; CCHFV vOTU protease, Pep-AMC fluorescence
GDH-TPI inh: counter-screen for M. tuberculosis FBA inhibitors: GDH-TPI coupled enzymes. GDH-TPI coupled enzyme counterscreen, NADH absorbance. inhibition, % at 4.8 µM. hit rate 1.2% among 360,000. AID 588335
Hits are given with their value; – = inactive; · = not tested or not shown; + = active, no number. Compounds with a hit are over-represented: about 3.9% of the library has one in this group of screens. Unless noted, no stated cut-off is given here; in the data, active means inhibition above about 30%; inactive means the rest.

SMILES	Mtb FBA inh	Vc quorum ag	CCHF vOTU inh	GDH-TPI inh
O=S(=O)(c1ccc(N2CCC(c3ccc(Cl)cc3)=N2)cc1)N(CCO)CCO	+	–	–	32
C=CCNS(=O)(=O)c1ccc(C(=O)OCc2cc(=O)oc3cc(OC)ccc23)cc1	–	–	–	–
O=C(CN1C(=O)C2CCCCC2C1=O)NC1CCCc2ccccc21 (centres undefined)	–	–	–	–
O=C(NCc1ccco1)c1ccc(COc2ccccc2[N+](=O)[O-])o1	–	–	–	–
Cc1nn(CCC(=O)O)c2nc(-c3cccnc3)cc(C(F)(F)F)c12	–	–	–	–
COc1ccc(OC)c(NCc2nnc(-c3ccccc3)o2)c1	–	–	–	–
Nn1c(SCC(=O)Nc2ccc(Oc3ccccc3)cc2)nnc1C1CC1	–	–	–	–
CCN(CC)C(=O)c1cc2c(=O)n3ccccc3nc2s1	186	–	–	–
COc1ccc2cc3[n+](cc2c1OC)CCc1cc2c(cc1-3)OCO2	–	–	–	35
CN(Cc1nc(-c2ccccn2)no1)S(=O)(=O)c1ccccc1	–	–	–	–
O=C(Nc1cccc(-c2nc3ncccc3o2)c1)c1ccccc1	–	–	–	–
O=C(CCS(=O)(=O)c1ccc2c(c1)NC(=O)CS2)NCCc1ccccc1	–	–	–	–
Cc1ccc(C=NNC(=O)C(=O)Nc2ccc(Cl)c([N+](=O)[O-])c2)cc1	–	·	–	·
CCCCCCC(C)(C)c1ccc([C@@H]2C[C@H](O)CC[C@H]2CCCO)c(O)c1	–	–	–	–
CCOC(=O)Nc1ccc2c(CN3CCC(C(=O)OC)CC3)cc(=O)oc2c1	–	–	–	–
Cc1c(C)c2c(OCC(=O)NCC(=O)NCC(=O)O)cc3c(c2oc1=O)CCC(C)(C)O3	+	–	–	–
CCCOc1ccc(-c2nc(C#N)c(N3CCC(C(N)=O)CC3)o2)cc1	+	–	–	–
Cc1ccc2nc3c(cc(C(=O)NCCc4ccccc4)c(=N)n3CCCN3CCOCC3)c(=O)n2c1	122	–	–	–
OCc1nc2nc(Cl)c(Cl)nc2[nH]1	–	–	–	–
CCN(CC(=O)Nc1ccccc1OC)C(=O)CCc1ccccc1	–	–	–	–
Nc1ccc(CCc2ccc(N)cc2)cc1	–	–	–	–
COc1ccc(NC(=O)CC(C)=O)c(OC)c1	–	–	–	–
COc1ccc(C(CNC(=O)c2ccc(C)c(S(=O)(=O)Nc3ccccc3OC)c2)N2CCCC2)cc1 (centres undefined)	–	–	–	–
Cc1ccc(C(=O)O/N=C(\N)c2ccccn2)cc1	–	–	–	–
N#Cc1nc(-c2ccco2)oc1N1CCCC1	189	–	–	–
SMILES	Mtb FBA inh	Vc quorum ag	CCHF vOTU inh	GDH-TPI inh
CCOC(=O)C(C)NC(=O)C(NC(=O)C1CCC(CC)CC1)C(C)C (centres undefined)	–	–	–	–
C=C(C)c1cccc(C(C)(C)NC(=O)N2CCCCC2CC)c1 (centres undefined)	179.9	–	–	–
Cc1cccn2c(=O)c3cc(C(=O)NCC4CCCO4)c(=N)n(CCN4CCOCC4)c3nc12 (centres undefined)	145	–	–	–
CCCOc1ncnc2c1[nH]c1ccccc12	–	·	–	–
CC1(C)Oc2cc3oc(-c4cc(O)cc(O)c4)cc3cc2CC1O (centres undefined)	89	–	–	–
O=C(O)c1cccc(Cn2c(Cl)c(/C=N/NC(=O)c3ccccc3Cl)sc2=O)c1	–	–	–	41
Cc1cc(NCCCn2ccnc2)n2c(nc3ccccc32)c1C#N	70	–	–	–
Cc1ccc(NC(=S)NC(NC(=O)c2ccccc2)C(Cl)(Cl)Cl)c(C)c1 (centres undefined)	–	–	–	–
CCCC(C)Sc1nc2c([nH]1)c(=S)n(C)c(=O)n2C (centres undefined)	–	–	–	35
CC1CCN(C(=O)Cn2cnc3c2c(=O)n(C)c(=O)n3C)c2ccccc2S1 (centres undefined)	–	–	–	–
Cc1ccc(-c2ccc(/C=N\n3cnnc3)o2)c(Br)c1	–	–	–	45.3
O=C(O)c1ccc(N/N=C/c2cccc3nccnc23)cc1	–	–	–	45.6
CCN1CCN(c2nc(C)nc3c2sc(=S)n3C)CC1	–	–	–	35
